HSP90 inh – HSP90 inhibitors, primary screen, cell lysate, luminescence | Heat shock protein HSP 90 (rabbit reticulocyte lysate; luciferase refolding) | Rabbit reticulocyte lysate, luciferase refolding luminescence, 3 h | inhibition, % at 5.6 µM | hit rate 0.91% among 290,000 | AID 1789, 2009;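 active means inhibition above the screen-wide mean plus 3 SD, computed separately per campaign, cut at about 16% in these data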;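 further: inhibitors lower the luminescence because luciferase stays unfolded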
PG9 binder – binders of HIV-1 gp120 antibody PG9, primary screen, biochemical, TR-FRET; HIV-1 gp120 / PG9 antibody interaction; TR-FRET gp120-PG9 antibody binding; inhibition, % at 6.7 µM; hit rate 0.43% among 360,000; AID 624416, 2012; in the data active means inhibition above about 8.5%
FXN GAA850 act – FXN promoter activators, primary screen, cell-based, luciferase luminescence, HEK293 lucGAA850; hit rate 0.56% among 360,000; activation, % at 6 µM; HEK293 lucGAA850 FXN promoter luciferase reporter, 24 h; percent of 10 µM SAHA response; AID 540364, 2011;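 active means activation above the average of all compounds screened plus 3 SD, cutoff fixed separately per campaign, cut at about 7.5% in these data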
AI-2 QS modul – Vibrio harveyi AI-2 quorum sensing modulators, primary screen, JMH597 strain, luminescence/OD600 ratio; activity change, % at 7.5 µM; hit rate 0.4% among 300,000; Vibrio harveyi JMH597 AI-2 luminescence/OD600 ratio, 9 h; active compounds read low; strain lacks LuxN and CqsS sensors; 0 = neutral-control median; in the data active means activity change below about -75%, passing the limit was not always enough;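 further: luminescence divided by OD600 gain over 9 h not by final OD600 alone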
HSF1 inh – HSF1 inhibitors in luciferase reporter cells, primary screen, cell-based, NIH3T3, luminescence; NIH3T3-HGL HSE-luciferase, MG132-induced, luminescence 8 h; active compounds read low; activity change, negative = inhibition, % at 7.5 µM (by protocol); hit rate 0.77% among 300,000; AID 2098, 2009;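 active means more than half of replicate wells show activity change below -50%, luminescence cut by over half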;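 further: luciferase reports HSF-1 transcriptional activity via heat shock element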
SMARCA2 act – SMARCA2 (BRM) function activators, primary screen, cell-based, luminescence, high throughput. MG213 cells, MMTV-luciferase reporter, dexamethasone, overnight. activation, % at 9.1 µM. hit rate 1% among 370,000; in the data active means activation above about 7.8%
SMARCA2 act conf – SMARCA2 (BRM) function activators, confirmation, cell-based, luminescence, triplicate. MG213 cells, MMTV-luciferase with dexamethasone, overnight; MG213 cells expressing E1A, Rb sequestered; DMSO wells 0%, reference activator 100%. shares compounds with SMARCA2 act. AID 652260, 2013. hit rate 30% among 3,500. activation, % at 9.1 µM;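 active means activation above its plate's cutoff, the mean activation of tested wells plus 3 SD, cut at about 7.9% in these data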
GAL4-VP16 Luc – GAL4-VP16 luciferase reporter activation, counter-screen for SMARCA2 (BRM) activator project, cell-based, pG5luc, luminescence, high throughput | shares compounds with SMARCA2 act | activation, % at 9.1 µM | HEK293 GAL4-VP16 pG5luc reporter; scaled: DMSO wells 0%, SAHA wells 100% | hit rate 41% among 3,500;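 active means activation above the solvent-only control well mean plus 3 SD, averaged across control plates, cut at about 5.2% in these data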
Each line names hits and unclear results; the compound was inactive in the other large screens (follow-up assays come after a bar, where shown). Compounds with a hit are over-represented: about 3.4% of the library has one in this group of screens.

C[C@@H](NC(=O)C[C@H]1CC[C@H]2[C@@H](COc3ccc(NC(=O)Nc4ccccc4)cc3C(=O)N2C)O1)c1ccccc1	none (no result: HSP90 inh, PG9 binder, FXN GAA850 act, AI-2 QS modul, HSF1 inh)
CC(C)OCCCNC(=O)C1CCC(CNS(=O)(=O)c2ccc(Cl)cc2)CC1 (configuration not stated)	SMARCA2 act 14 | SMARCA2 act conf inactive | GAL4-VP16 Luc inactive
COc1cc(C=NN=c2sc3ccccc3n2C)ccc1OCCO	SMARCA2 act 11 (no result: HSP90 inh, FXN GAA850 act, AI-2 QS modul, HSF1 inh) | SMARCA2 act conf 10 | GAL4-VP16 Luc 12
COc1ccc2c(c1OC)C(=O)N(c1nccs1)C2	none
O=C(c1ccccc1)c1ccc(O)cc1O	none
COc1cccc(/C=N/Nc2nnc(C)n2N)c1OCc1ccccc1Cl	SMARCA2 act 15.9 | SMARCA2 act conf inactive | GAL4-VP16 Luc inactive
CN(CC(=O)Nc1cccc(S(=O)(=O)N(C)c2ccccc2)c1)Cc1cccs1	none (no result: HSP90 inh, AI-2 QS modul, HSF1 inh)
Cc1cccn2c(=O)c3cc(C(=O)N4CCCCC4)sc3nc12	none
CCc1ccc(S(=O)(=O)c2nnn3c2nc(NCCNC(C)=O)c2ccccc23)cc1	none
CCCCCCCCN1C(=O)[C@@H](CC(=O)N2CCOCC2)C[C@@]2(C(=O)OC)C1=C[C@H](C(C)C)O[C@@H]2C1CC1	none (no result: HSP90 inh, PG9 binder, FXN GAA850 act, AI-2 QS modul, HSF1 inh)
COc1ccc2c(c1OC)C(=O)N1c3ccccc3COC21 (configuration not stated)	SMARCA2 act 8.2 | SMARCA2 act conf 8.9 | GAL4-VP16 Luc 9.3
CN(CCC#N)C(=O)COC(=O)c1ccccc1C(=O)c1ccc(Cl)c([N+](=O)[O-])c1	SMARCA2 act 9.5 | SMARCA2 act conf inactive | GAL4-VP16 Luc inactive
CCOc1ccc(NC(=S)NC(=O)c2ccco2)cc1	SMARCA2 act 10 | SMARCA2 act conf inactive | GAL4-VP16 Luc 11
O=C(Oc1ccccc1Cl)c1ccc(-n2cncn2)nc1	HSF1 inh -89.4, SMARCA2 act 8.2 | SMARCA2 act conf inactive | GAL4-VP16 Luc inactive
COc1cccc(N(C)C(=O)[C@@H](C)[C@@H](O)c2ccc(Cl)cc2)c1	none (no result: HSP90 inh, PG9 binder, FXN GAA850 act, AI-2 QS modul, HSF1 inh)
NC(=O)c1ncn([C@@H]2O[C@H](C(=O)N[C@H](Cc3c[nH]c4ccccc34)C(=O)N3CCN(CC(=O)N4CCCC4)CC3)[C@@H](O)[C@H]2O)n1	none (no result: HSP90 inh, FXN GAA850 act, AI-2 QS modul, HSF1 inh)
CN(CCOC(=O)c1cc2ccccc2o1)C1CN(Cc2cn(Cc3ccc([N+](=O)[O-])cc3)nn2)S(=O)(=O)C1 (configuration not stated)	none (no result: HSP90 inh, PG9 binder, FXN GAA850 act, AI-2 QS modul, HSF1 inh)
CCOC(=O)C1=C(CSc2nc(CC)c(C)cc2C#N)OC(N)=C(C#N)C1c1ccccc1 (configuration not stated)	none
CC(C)OCCCNC1=C(Cl)C(=O)c2ccccc2C1=O	SMARCA2 act 9.4 | SMARCA2 act conf inactive | GAL4-VP16 Luc inactive
O=C(c1ccccc1)c1nnc(-c2ccccc2F)o1	SMARCA2 act 11 | SMARCA2 act conf inactive | GAL4-VP16 Luc inactive
C/C(=N\NC(=O)c1nnn(-c2nonc2N)c1C)c1ccc(OCc2ccccc2)cc1	SMARCA2 act 14 | SMARCA2 act conf inactive | GAL4-VP16 Luc 6.1
Cc1ccc(-n2c(SCC(=O)NCC3CCCO3)nc3ccccc3c2=O)cc1C (configuration not stated)	none (no result: HSP90 inh)
Cc1cc2cc(C#N)c(SCC(=O)Nc3nonc3C)nc2cc1C	none
Cc1cc(C(=O)CN2C(=O)NC3(CCCC3)C2=O)c(C)n1-c1ccc2c(c1)OCO2	SMARCA2 act 9.4 | SMARCA2 act conf inactive | GAL4-VP16 Luc inactive
COc1ccc(NC(=O)C/C(C)=N/NC(=O)c2ccccn2)c(OC)c1	SMARCA2 act 10.0 | SMARCA2 act conf inactive | GAL4-VP16 Luc 5.8
N/C(=N\OC(=O)c1cccc(Br)c1)c1ccncc1	SMARCA2 act 8.0 | SMARCA2 act conf inactive | GAL4-VP16 Luc 7.4
CCN=C1NC(c2ccc(F)cc2)C(C(=O)OC)=C(C)N1Cc1cccc(C(F)(F)F)c1 (configuration not stated)	none (no result: HSP90 inh, FXN GAA850 act, AI-2 QS modul, HSF1 inh)
O=C(O)CCn1c2ccccc2c2nc3ccccc3nc21	none
CCOC(=O)C1CCN(C(=O)c2cc3c(ccc4ccccc43)o2)CC1	SMARCA2 act 9.0 | SMARCA2 act conf 11 | GAL4-VP16 Luc 7.3
Brc1ccc(/C=C/C=N/Nc2nc3ccccc3s2)cc1	SMARCA2 act 13 | SMARCA2 act conf inactive | GAL4-VP16 Luc 8.7
Cc1ccc(SCC(=O)NNC(=O)c2ccccc2)cc1C	SMARCA2 act 9.6 | SMARCA2 act conf inactive | GAL4-VP16 Luc inactive
CC(C)=CCNc1ncnc2c1c(C#N)cn2C1OC(CO)C(O)C1O (configuration not stated)	SMARCA2 act 41.2 (no result: HSP90 inh, AI-2 QS modul, HSF1 inh) | SMARCA2 act conf 58.9 | GAL4-VP16 Luc inactive
Cc1ccnc(NC(=O)c2cccc3ccccc23)c1	SMARCA2 act 11 | SMARCA2 act conf inactive | GAL4-VP16 Luc inactive
CCOC(=O)C1CCN(C(=O)c2cc3cc4ccc(C)cc4nc3o2)CC1	none
COC(=O)[C@]1(Cc2ccccc2)N[C@H](CN(C)C(=O)Nc2ccc(F)cc2)[C@@H]2C(=O)N(Cc3ccccc3)C(=O)[C@@H]21	none (no result: HSP90 inh, AI-2 QS modul, HSF1 inh)
C=CCN1c2ccccc2[C@]23C[C@@H](C(=O)OC)N(C(=O)CC(C)C)C2=NC(C(=O)OC)=C(C(=O)OC)[C@H]13	none (no result: HSP90 inh)
Cc1ccc(S(=O)(=O)N2CCCCC2)cc1NC(=O)Cn1ncc(Cl)c(Cl)c1=O	none (no result: HSP90 inh, AI-2 QS modul, HSF1 inh)
COc1ccc(S[C@]2(C(=O)N3CCCC3)CC(=O)N(C(=O)Nc3ccc(C)c(Cl)c3)[C@@H]2c2ccc(OC)cc2)cc1	none (no result: HSP90 inh, PG9 binder, FXN GAA850 act, AI-2 QS modul, HSF1 inh)
FC(F)(F)c1ccccc1Cc1c(-c2cccc(Cl)c2)nc2c3ccccc3ccn12	SMARCA2 act 8.2 (no result: HSP90 inh, FXN GAA850 act, AI-2 QS modul, HSF1 inh) | SMARCA2 act conf inactive | GAL4-VP16 Luc inactive
CCCCNC(=S)NNC(=O)c1csc(C)c1CC	SMARCA2 act 8.3 | SMARCA2 act conf inactive | GAL4-VP16 Luc inactive
CC1CCCN(C(=O)COC(=O)c2ccc3[nH]c4c(c3c2)CCCC4)C1 (configuration not stated)	SMARCA2 act 8.1 (no result: HSP90 inh) | SMARCA2 act conf inactive | GAL4-VP16 Luc inactive
COc1ccc2cc(-c3ccccc3)c(=O)oc2c1	SMARCA2 act 9.7 | SMARCA2 act conf inactive | GAL4-VP16 Luc 9.2
CCN1CCN(Cc2ccc(NC(=O)c3cc(NC(=O)C(=O)c4c[nH]c5ccccc45)cc(OC)c3)cc2C(F)(F)F)CC1	SMARCA2 act 10 (no result: HSP90 inh) | SMARCA2 act conf inactive | GAL4-VP16 Luc inactive
COc1ccc(-n2c(COc3ccccc3)nnc2SCC(=O)Nc2ccc(OCc3ccccc3)cc2)cc1	none (no result: HSP90 inh, PG9 binder, FXN GAA850 act, AI-2 QS modul, HSF1 inh)
